NALP1 inh: NALP1 inhibition; S. cerevisiae NALP1/ASC/caspase-1 growth, X-gal OD620, 72 h; inhibition, % at 10 µM; hit rate 0.61% among 280,000; in the data active = inhibition mostly above about 24%, no sharp cut-off; inactive = mostly below about 32%
NLRP3 yeast inh: inhibitors of NALP3 inflammasome in yeast; hit rate 0.39% among 330,000; inhibition, % at 10 µM; AID 2825; Yeast reconstituted NLRP3/ASC/caspase-1, beta-gal luminescence, 24 h;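 active = inhibition of 50% or more; inactive = inhibition below 50%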;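 note: plate controls were induced DMSO wells for no effect and uninduced yeast grown without galactose for full effect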
CHT PAM: allosterically activates the human high affinity choline transporter; Q9GZV3; B-score at 10 µM; AID 488977; hit rate 0.49% among 310,000; CHT-expressing cells, membrane potential dye, choline EC20; active compounds read high; LV-AA mutant CHT in HEK293 cells;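 active = initial fluorescence not abnormally high and integrated response B-score, plate-corrected, over 3 SD above library mean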
Target sequence (Q9GZV3 whole entry, looked up): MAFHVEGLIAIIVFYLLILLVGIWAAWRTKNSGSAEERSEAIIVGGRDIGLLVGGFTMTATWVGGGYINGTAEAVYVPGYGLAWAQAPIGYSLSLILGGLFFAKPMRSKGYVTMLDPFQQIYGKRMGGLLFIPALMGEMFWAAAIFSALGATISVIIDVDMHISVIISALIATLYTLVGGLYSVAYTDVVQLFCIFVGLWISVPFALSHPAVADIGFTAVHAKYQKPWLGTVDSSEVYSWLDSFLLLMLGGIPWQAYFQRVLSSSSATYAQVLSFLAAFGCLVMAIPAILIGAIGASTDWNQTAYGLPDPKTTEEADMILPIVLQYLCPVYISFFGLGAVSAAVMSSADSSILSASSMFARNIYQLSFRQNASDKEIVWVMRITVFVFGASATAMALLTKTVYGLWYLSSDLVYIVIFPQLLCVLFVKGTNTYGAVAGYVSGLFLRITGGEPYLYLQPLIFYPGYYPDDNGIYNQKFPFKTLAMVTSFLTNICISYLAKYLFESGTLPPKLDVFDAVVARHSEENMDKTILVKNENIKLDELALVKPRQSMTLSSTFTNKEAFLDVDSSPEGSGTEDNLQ
A1 inh: inhibitors of the anti-apoptotic protein A1, read as caspase activation | AID 2462 | hit rate 0.066% among 330,000 | caspase activation, % (no concentration beside the values) | MEF A1-2A-BIM cells, Caspase-Glo 3/7 luminescence, 3 h; percent of clofoctol response, vehicle zero;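 active = over half of replicate activation scores above 10%, or exactly half above 10 with the replicate mean above 10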
CHT inh: human CHT choline transport inhibition; CHT-expressing cells, membrane potential dye, choline response; active compounds read low; B-score at 10 µM; hit rate 0.86% among 310,000; AID 488975;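 active = B-score over 3 SD under the library average, and starting fluorescence ratio not unusually high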;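 note: choline stimulus applied at its EC90 after an EC20 pre-addition; B-score computed on integrated fluorescence ratio after choline addition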
Mot1-301 SUMO: SUMOylation pathway inhibition by Mot1-301 growth rescue; growth rescue, % at 18.8 µM; hit rate 1% among 320,000; S. cerevisiae Mot1-301 growth rescue, ATP luminescence, 38.5C; percent above DMSO median, 100 means doubled;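 active = every valid replicate shows activation above 250% relative to neutral control wells; inactive = the rest, any valid replicate at or below 250%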;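 note: OY570 slx delta 5 strain wells were the positive control but not used for scaling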
CHT block conf: human CHT inhibition, confirmatory screen | shares compounds with CHT inh | CHT-expressing cells, choline membrane potential dye; LV-to-AA substituted CHT, HEK293 cells | CHT activity remaining % of control (active compounds read low), % at 10 µM | hit rate 70% among 2,400 | AID 493221;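 active = choline transporter activity left, mean of duplicates at 10 µM, below buffer-only control mean minus 3 SD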;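 note: depolarization triggered by choline at its EC90 following an EC20 pre-addition; 0% = hemicholinium-3 full block and 100% = buffer-only control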
HEK293 MPD ctr: CHT inhibitor counter-screen hit in parental HEK293 cells; AID 493222; shares compounds with CHT inh; membrane potential dye, choline response; active = decrease or increase beyond buffer ±3SD; membrane potential ratio readout (active if shifted either direction beyond buffer ±3SD; no single direction) at 10 µM; hit rate 4% among 2,400;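 note: parental cells lack the transporter so any hit is non-specific; ratio is peak minus trough fluorescence over baseline after EC90 choline challenge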
Numbers without * were called inactive. The list is not random: actives were taken first. Their share in the collection is about 3%.

What do the screens show for `CC[N+]1(CC)CC2=Cc3c(ccc4ccccc34)CC2C1` (configuration not stated)?
NALP1 inh: 46; NLRP3 yeast inh: -17; CHT PAM: inactive; A1 inh: 0; CHT inh: -6.4*; Mot1-301 SUMO: 23; CHT block conf: 46%*; HEK293 MPD ctr: inactive

How did CCc1oc(C(=O)O)cc1COC do in these assays?
NALP1 inh: 11; NLRP3 yeast inh: -11; CHT PAM: inactive; A1 inh: 1; CHT inh: -11*; Mot1-301 SUMO: -19; CHT block conf: inactive; HEK293 MPD ctr: inactive

How did Cc1c(C(=O)N2CCCC2)c(S(=O)(=O)Nc2ccccc2)c(C)n1C do in these assays?
NALP1 inh: 14; NLRP3 yeast inh: -3; CHT PAM: inactive; A1 inh: 1; CHT inh: inactive; Mot1-301 SUMO: -2

How did C=C(C)COc1ccc(-c2nc(N)ncc2-c2ccc(Cl)cc2)c(O)c1 do in these assays?
NALP1 inh: 7; NLRP3 yeast inh: -2; CHT PAM: inactive; A1 inh: 0; CHT inh: inactive; Mot1-301 SUMO: -14

Results for CCOC(=O)C1CCN(C(=O)c2ccc(Cl)c(S(=O)(=O)N3CCOCC3)c2)CC1 ?
NALP1 inh: 19; NLRP3 yeast inh: -1; CHT PAM: inactive; CHT inh: inactive

Results for Cc1noc(C)c1CSc1nc2[nH]ncc2c(=O)n1-c1ccccc1 ?
NALP1 inh: 5; NLRP3 yeast inh: 17; CHT PAM: inactive; A1 inh: -1; CHT inh: -5.5*; Mot1-301 SUMO: -6; CHT block conf: inactive; HEK293 MPD ctr: inactive

How did COCCN(CC(=O)NC1CCCCC1)C(=O)/C=C/C(=O)c1ccc(OC)cc1O do in these assays?
NALP1 inh: -7

What do the screens show for `COc1ccc(C(=O)Nc2nc3nccc(-c4ccccc4)n3n2)cc1`?
NALP1 inh: 40; NLRP3 yeast inh: 4; CHT PAM: inactive; A1 inh: 0; CHT inh: -6.4*; Mot1-301 SUMO: 25; CHT block conf: inactive; HEK293 MPD ctr: inactive

How did Cc1ccc(OCC(=O)Nc2ccon2)c([N+](=O)[O-])c1 do in these assays?
NALP1 inh: 14; NLRP3 yeast inh: 17; CHT PAM: inactive; A1 inh: -2; CHT inh: inactive; Mot1-301 SUMO: -3

Results for CCOC(=O)C1CCCN(C(=O)Cc2c(F)cccc2Cl)C1 (configuration not stated) ?
NALP1 inh: 19; NLRP3 yeast inh: 20; CHT PAM: inactive; A1 inh: 0; CHT inh: -5.7*; Mot1-301 SUMO: -4; CHT block conf: 53%*; HEK293 MPD ctr: inactive

Results for Cc1ccc(C(=O)c2c3ccc(C(F)(F)F)cc3[n+]([O-])n2CCCN)cc1 ?
NLRP3 yeast inh: 22; CHT PAM: inactive; A1 inh: 0; CHT inh: -5.9*; Mot1-301 SUMO: -23; CHT block conf: 40%*; HEK293 MPD ctr: 2.6*

Results for CCN(CC(=O)Nc1ccc(NC(C)=O)cc1)C(=O)CCCc1nc2ccccc2s1 ?
NLRP3 yeast inh: 8; A1 inh: -1; Mot1-301 SUMO: -1

How did CCc1ccc(S(=O)(=O)Nc2nccs2)cc1 do in these assays?
NALP1 inh: 6; NLRP3 yeast inh: 22; CHT PAM: inactive; A1 inh: 0; CHT inh: inactive; Mot1-301 SUMO: -14

What do the screens show for `OC[C@H]1O[C@@H](n2cnc3c(Nc4ccccc4)ncnc32)[C@H](O)[C@@H]1O`?
NALP1 inh: 8; NLRP3 yeast inh: 9; CHT PAM: inactive; A1 inh: 1; CHT inh: inactive; Mot1-301 SUMO: -11
